TNFa cytotox: toxic to HUVEC cells under TNF alpha stimulation | cell count reduction, % at 2 µM | AID 848 | HUVEC TNFalpha-stimulated, Hoechst cell count, imaging | 0.17% of 93,000 active;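 active = cell count reduction exceeding the screen mean by over 5 SD, scaled to untreated wells per plate, cut at about 78% in these data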;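 note: cells counted after 24 h of TNF alpha exposure following the 1 h pretreatment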
VCAM1 TNFa inh: reduces TNF alpha induced VCAM1 expression in HUVEC. inhibition, % at 2 µM. 0.48% of 95,000 active. AID 802. HUVEC TNFa-induced VCAM-1 immunofluorescence, high-content imaging;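 active = inhibition above the batch mean plus 3 SD, with images confirmed as a hit by eye, cut at about 37% in these data; inconclusive = inhibition above that limit but hit not confirmed in images; inactive = inhibition not above that limit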
E-sel TNF inh: blocks E-selectin expression induced by TNF alpha | inhibition, % at 2 µM | HUVEC TNFa-induced E-selectin immunofluorescence, high content | 0.71% of 120,000 active;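 active = inhibition above the batch mean plus 3 SD, and confirmed as a hit on visual image review, cut at about 43% in these data; inconclusive = passes the inhibition cutoff but fails visual image review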
cytoskel mod: alters cytoskeleton assembly in HUVEC cells; inhibition, % at 2 µM; AID 836; HUVEC TNFa F-actin phalloidin imaging, high content; 0.18% of 91,000 active;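 active = inhibition above the batch mean plus 3 SD and confirmed as a hit by visual image inspection, cut at about 30% in these data, passing the limit was not always enough; inconclusive = above the inhibition threshold but rejected on visual inspection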
Large screens that a line does not name were inactive. Most compounds without a hit are left out; they make up all but 1.1% or so of the library.

Cc1ccnc(NC(=O)Nc2ccc3c(c2)N(C)C(=O)CS3)c1	none (no result: TNFa cytotox, VCAM1 TNFa inh, cytoskel mod)
O=C1OCC(CO)(CO)N=C1NNc1ccccc1Cl	cytoskel mod 31.3
O=C1C2CCCN2C(c2ccccc2)N1c1cccc(Cl)c1 (stereo unspecified)	none
CCN1C(=O)/C(=C\c2cn(-c3ccccc3)nc2-c2cccnc2)SC1=S	E-sel TNF inh 83.3 (no result: TNFa cytotox, VCAM1 TNFa inh, cytoskel mod)
Cc1cc(NC(=O)CSc2nc3ccccc3c(=O)n2C2CCCC2)no1	VCAM1 TNFa inh 67.7
CCCc1sc(N/N=C/c2ccccn2)nc1-c1ccc(Br)cc1	VCAM1 TNFa inh 93.9
CCOC(=O)CCS(=O)(=O)c1ccc(-c2ccc(S(=O)(=O)CCC(=O)OCC)cc2)cc1	none
CC(C)(C)c1ccc(C(=O)OCCNC(=O)c2c(Cl)nc3ccccn23)cc1	none
O=C(CSc1nc2cc3ccccc3cc2[nH]1)Nc1ccc(F)cc1	none
O=C(/C=C/c1ccccc1Cl)NC(=S)Nc1ccccc1C(=O)NC1CCCCC1	none
CCOC(=O)c1ccc(Nc2cc(C)nc(N3CCOCC3)n2)cc1	E-sel TNF inh 67.3
CCOC(=O)c1sc(=N)n(-c2ccc(OC)cc2)c1C	E-sel TNF inh 64.2
C=C(C)CSc1nc2nc(C)c(Br)cc2[nH]1	none
Cc1c(C(=O)NC(C)c2ccncc2)oc2ccccc12 (stereo unspecified)	E-sel TNF inh 100.0
NC(=O)C1CCCN(S(=O)(=O)c2ccc(Br)cc2)C1 (stereo unspecified)	none
CCN=C(NS(=O)(=O)c1ccc(Br)cc1)c1ccc(Cl)cc1	none (no result: TNFa cytotox, VCAM1 TNFa inh, cytoskel mod)
O=C1NCCCc2c1oc1cc(Br)c(O)c(Br)c21	E-sel TNF inh 97.1 (no result: TNFa cytotox, VCAM1 TNFa inh, cytoskel mod)
COc1ccc(Cn2c(C)nnc2-c2cnn(C)c2N)cc1	none (no result: TNFa cytotox, VCAM1 TNFa inh, cytoskel mod)
Clc1ccc(-n2ncc3c(NCc4ccc5c(c4)OCO5)ncnc32)cc1	VCAM1 TNFa inh 80.3
O=C(Nc1scc(-c2ccc(F)cc2)c1C(=O)O)c1ccco1	none
CCOC(=O)c1cc2c(ccn2C)n1CC(=O)N1CCN(c2ccccc2OC)CC1	none
O=c1ccc(Oc2nc(N3CCOCC3)nc(N3CCOCC3)n2)nn1-c1ccccc1	TNFa cytotox 89.6, VCAM1 TNFa inh 98.7
COc1ccc(-c2nc(-c3ccc(NC(=O)c4ccc(Br)o4)cc3)no2)cc1OC	VCAM1 TNFa inh 76.0 (no result: E-sel TNF inh)
CC(NC(=O)COC(=O)Cc1ccsc1)c1ccccc1 (stereo unspecified)	none (no result: TNFa cytotox, VCAM1 TNFa inh, cytoskel mod)
COC(=O)CSCC(=O)Nc1nnc(-c2cccc(C)c2)s1	none (no result: TNFa cytotox, VCAM1 TNFa inh, cytoskel mod)
O=C(Nc1ccc(-c2nc3cccnc3s2)cc1)c1ccc(Br)o1	E-sel TNF inh 99.9
O=C(CS(=O)c1ccc(C(F)(F)F)cc1[N+](=O)[O-])Oc1ccccc1 (stereo unspecified)	VCAM1 TNFa inh 88.0, E-sel TNF inh 83.8
CC(=O)c1c(C)[nH]c(C(=O)Nc2ccccc2N2CCOCC2)c1C	E-sel TNF inh 75.4 (no result: TNFa cytotox, VCAM1 TNFa inh, cytoskel mod)
O=C(c1ccc([N+](=O)[O-])cc1)N(Cc1ccc(Cl)cc1)N1C(=O)CCCC1=O	VCAM1 TNFa inh 46.3
O=C1CC(c2ccccc2)CC2=C1CN(C1CCCCC1)CN2 (stereo unspecified)	E-sel TNF inh 70.1
c1ccc2c(c1)OCCOCCOc1ccccc1OCCOCCO2	none (no result: TNFa cytotox, VCAM1 TNFa inh, cytoskel mod)
N#Cc1ccsc1NC(=O)COC(=O)c1ccc2ccccc2c1	E-sel TNF inh 97.3 (no result: TNFa cytotox, VCAM1 TNFa inh, cytoskel mod)
C[C@@H]1CC[C@@]2(O[C@H](CCO)C[C@@H](O)[C@@H]2O)O1	E-sel TNF inh 63.5 (no result: TNFa cytotox, VCAM1 TNFa inh, cytoskel mod)
COC(=O)C(CC(C)C)NC(=O)/C=C/c1ccc(Cl)cc1 (stereo unspecified)	none (no result: TNFa cytotox, VCAM1 TNFa inh, cytoskel mod)
O=C(CCCSc1nc2ccccc2c(=O)[nH]1)c1ccccc1	none (no result: TNFa cytotox, VCAM1 TNFa inh, cytoskel mod)
CC(CCc1ccccc1)NC(=O)/C=C/c1ccc(Cl)cc1 (stereo unspecified)	E-sel TNF inh 65.3 (no result: TNFa cytotox, VCAM1 TNFa inh, cytoskel mod)
COc1cc(C)ccc1OCCOc1ccccc1Cl	none
Cc1nnc2n(c1=O)N=C(c1ccc(Cl)cc1)CS2	none (no result: TNFa cytotox, VCAM1 TNFa inh, cytoskel mod)
Cc1[nH]nc2c1C1(C(=O)N(Cc3ccc(Cl)cc3)c3ccccc31)C(C#N)=C(N)O2 (stereo unspecified)	E-sel TNF inh 100.0 (no result: TNFa cytotox)
Cc1cc(C)cc(OCCCCCNCCO)c1	VCAM1 TNFa inh 95.8
FC(F)(F)c1cc(Cl)c2nnc(C(F)(F)Cl)n2c1	none (no result: TNFa cytotox, VCAM1 TNFa inh, cytoskel mod)
OCCCCNc1cccc2ccccc12	VCAM1 TNFa inh 43.3 (no result: E-sel TNF inh)
CCOc1ccc(OCC)c(NC(=O)CN2CCN(c3cccc(C)c3)CC2)c1	E-sel TNF inh 95.5 (no result: TNFa cytotox, VCAM1 TNFa inh, cytoskel mod)
Cc1c(C(=O)Nc2ccncc2)oc2ccccc12	none
Cc1cc(NC(=O)CSc2nnc(Cc3ccccc3)n2C)no1	E-sel TNF inh 44.0
CCOC(=O)c1cnc2ccc(C(=O)OC)cc2c1Nc1cccc(C(=O)O)c1	none (no result: TNFa cytotox, VCAM1 TNFa inh, cytoskel mod)
CCN(CC)S(=O)(=O)c1ccc(-c2nnc(SCC(=O)Nc3ccc(OC)c(OC)c3)o2)cc1	none
COc1ccc(C2C(C#N)=C(C)NC3=C2C(=O)c2ccccc23)cc1 (stereo unspecified)	none (no result: E-sel TNF inh)
CCc1nc2ccccc2c(C(=O)OCc2nnc(-c3ccccc3)o2)c1C	none (no result: E-sel TNF inh)

Bioassay records (PubChem)
